Test results taken from ChEMBL document CHEMBL2218924, “A broad activity screen in support of a chemogenomic map for kinase signalling research and drug discovery” (Biochem J, 2013).

Legend:
[1] = molecular target: Insulin receptor (Homo sapiens) (UniProt P06213); details: at 10 µM
[2] = molecular target: Insulin receptor (Homo sapiens) (UniProt P06213); details: at 1 µM
[3] = molecular target: Insulin receptor (Homo sapiens) (UniProt P06213); details: at 10 µM; remark: listed apart in the source
[4] = molecular target: Interleukin-1 receptor-associated kinase 1 (Homo sapiens) (UniProt P51617); details: at 1 µM
[5] = molecular target: Interleukin-1 receptor-associated kinase 1 (Homo sapiens) (UniProt P51617); details: at 10 µM
[6] = molecular target: T1, Interleukin-1 receptor-associated kinase 4 (Homo sapiens) (UniProt Q9NWZ3); details: at 1 µM
T1 sequence (whole entry): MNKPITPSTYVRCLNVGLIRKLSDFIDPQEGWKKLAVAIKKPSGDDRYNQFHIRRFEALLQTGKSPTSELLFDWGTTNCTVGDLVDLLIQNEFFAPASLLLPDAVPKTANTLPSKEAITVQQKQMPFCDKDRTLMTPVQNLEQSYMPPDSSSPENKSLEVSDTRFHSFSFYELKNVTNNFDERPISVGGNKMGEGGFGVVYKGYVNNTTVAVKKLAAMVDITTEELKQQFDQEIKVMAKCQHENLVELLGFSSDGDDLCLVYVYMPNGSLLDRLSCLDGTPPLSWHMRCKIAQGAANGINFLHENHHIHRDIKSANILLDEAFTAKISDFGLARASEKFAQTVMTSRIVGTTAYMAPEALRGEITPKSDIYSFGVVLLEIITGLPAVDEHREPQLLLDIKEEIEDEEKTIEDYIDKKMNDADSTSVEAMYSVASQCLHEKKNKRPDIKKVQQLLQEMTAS

[7] = molecular target: T1, Interleukin-1 receptor-associated kinase 4 (Homo sapiens); details: at 10 µM
[8] = molecular target: Insulin receptor-related protein (Homo sapiens) (UniProt P14616); details: at 1 µM
Chain of Insulin receptor-related protein (Homo sapiens) (P14616 27-742 limits assumed): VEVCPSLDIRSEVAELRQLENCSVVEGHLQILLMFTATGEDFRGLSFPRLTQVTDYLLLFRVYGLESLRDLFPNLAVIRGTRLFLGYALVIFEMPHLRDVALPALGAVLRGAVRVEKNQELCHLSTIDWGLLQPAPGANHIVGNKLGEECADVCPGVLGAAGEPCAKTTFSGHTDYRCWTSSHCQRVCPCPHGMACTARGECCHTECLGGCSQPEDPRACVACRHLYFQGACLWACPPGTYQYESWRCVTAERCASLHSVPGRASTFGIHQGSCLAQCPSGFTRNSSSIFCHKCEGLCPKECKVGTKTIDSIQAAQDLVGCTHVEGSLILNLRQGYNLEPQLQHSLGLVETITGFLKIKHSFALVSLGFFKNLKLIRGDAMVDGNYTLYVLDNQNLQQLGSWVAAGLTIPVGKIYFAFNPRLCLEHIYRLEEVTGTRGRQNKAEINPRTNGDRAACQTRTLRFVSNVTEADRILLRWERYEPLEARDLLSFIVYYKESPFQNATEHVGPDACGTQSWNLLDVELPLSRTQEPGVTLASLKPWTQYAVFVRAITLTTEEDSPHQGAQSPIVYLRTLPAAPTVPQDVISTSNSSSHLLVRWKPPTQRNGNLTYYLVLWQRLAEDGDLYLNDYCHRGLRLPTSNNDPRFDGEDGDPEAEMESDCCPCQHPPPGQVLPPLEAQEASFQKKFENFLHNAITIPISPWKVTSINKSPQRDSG
Chain of Insulin receptor-related protein (Homo sapiens) (P14616 747-1297 limits assumed): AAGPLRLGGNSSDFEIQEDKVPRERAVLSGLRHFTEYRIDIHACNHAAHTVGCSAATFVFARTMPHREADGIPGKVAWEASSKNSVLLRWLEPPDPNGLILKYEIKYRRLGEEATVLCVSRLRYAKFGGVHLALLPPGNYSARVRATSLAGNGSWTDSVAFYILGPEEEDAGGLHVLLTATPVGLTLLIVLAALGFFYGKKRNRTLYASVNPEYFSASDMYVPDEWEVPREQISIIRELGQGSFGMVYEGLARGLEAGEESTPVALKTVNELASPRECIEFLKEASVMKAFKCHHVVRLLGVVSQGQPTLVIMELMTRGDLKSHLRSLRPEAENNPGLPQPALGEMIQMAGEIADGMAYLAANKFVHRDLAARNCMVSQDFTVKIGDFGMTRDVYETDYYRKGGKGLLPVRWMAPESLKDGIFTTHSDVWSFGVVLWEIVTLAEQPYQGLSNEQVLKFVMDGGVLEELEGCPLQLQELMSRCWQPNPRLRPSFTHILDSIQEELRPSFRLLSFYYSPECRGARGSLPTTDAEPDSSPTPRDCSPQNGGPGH

[9] = molecular target: Insulin receptor-related protein (Homo sapiens) (UniProt P14616); details: at 10 µM
[10] = molecular target: T2, Tyrosine-protein kinase ITK/TSK (Homo sapiens) (UniProt Q08881); details: at 1 µM
T2 sequence (whole entry): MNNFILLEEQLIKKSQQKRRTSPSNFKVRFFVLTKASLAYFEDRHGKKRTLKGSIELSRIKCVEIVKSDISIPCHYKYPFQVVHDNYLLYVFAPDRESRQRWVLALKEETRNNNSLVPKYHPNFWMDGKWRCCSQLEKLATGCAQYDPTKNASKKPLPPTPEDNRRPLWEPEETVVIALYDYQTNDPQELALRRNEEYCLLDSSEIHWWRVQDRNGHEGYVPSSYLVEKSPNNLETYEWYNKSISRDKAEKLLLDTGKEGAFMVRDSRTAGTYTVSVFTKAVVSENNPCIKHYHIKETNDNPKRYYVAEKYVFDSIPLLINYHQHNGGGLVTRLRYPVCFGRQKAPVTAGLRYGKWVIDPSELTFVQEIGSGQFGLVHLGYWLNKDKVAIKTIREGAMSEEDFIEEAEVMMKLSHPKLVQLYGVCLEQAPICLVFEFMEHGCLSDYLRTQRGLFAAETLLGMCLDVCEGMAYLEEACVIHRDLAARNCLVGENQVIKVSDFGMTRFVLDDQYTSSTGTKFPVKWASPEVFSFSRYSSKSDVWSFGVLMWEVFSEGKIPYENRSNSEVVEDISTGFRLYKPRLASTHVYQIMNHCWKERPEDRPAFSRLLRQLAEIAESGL

[11] = molecular target: T2, Tyrosine-protein kinase ITK/TSK (Homo sapiens); details: at 10 µM
[12] = molecular target: Tyrosine-protein kinase JAK2 (Homo sapiens) (UniProt O60674); details: at 1 µM
Chain of Tyrosine-protein kinase JAK2 (Homo sapiens) (O60674 whole entry): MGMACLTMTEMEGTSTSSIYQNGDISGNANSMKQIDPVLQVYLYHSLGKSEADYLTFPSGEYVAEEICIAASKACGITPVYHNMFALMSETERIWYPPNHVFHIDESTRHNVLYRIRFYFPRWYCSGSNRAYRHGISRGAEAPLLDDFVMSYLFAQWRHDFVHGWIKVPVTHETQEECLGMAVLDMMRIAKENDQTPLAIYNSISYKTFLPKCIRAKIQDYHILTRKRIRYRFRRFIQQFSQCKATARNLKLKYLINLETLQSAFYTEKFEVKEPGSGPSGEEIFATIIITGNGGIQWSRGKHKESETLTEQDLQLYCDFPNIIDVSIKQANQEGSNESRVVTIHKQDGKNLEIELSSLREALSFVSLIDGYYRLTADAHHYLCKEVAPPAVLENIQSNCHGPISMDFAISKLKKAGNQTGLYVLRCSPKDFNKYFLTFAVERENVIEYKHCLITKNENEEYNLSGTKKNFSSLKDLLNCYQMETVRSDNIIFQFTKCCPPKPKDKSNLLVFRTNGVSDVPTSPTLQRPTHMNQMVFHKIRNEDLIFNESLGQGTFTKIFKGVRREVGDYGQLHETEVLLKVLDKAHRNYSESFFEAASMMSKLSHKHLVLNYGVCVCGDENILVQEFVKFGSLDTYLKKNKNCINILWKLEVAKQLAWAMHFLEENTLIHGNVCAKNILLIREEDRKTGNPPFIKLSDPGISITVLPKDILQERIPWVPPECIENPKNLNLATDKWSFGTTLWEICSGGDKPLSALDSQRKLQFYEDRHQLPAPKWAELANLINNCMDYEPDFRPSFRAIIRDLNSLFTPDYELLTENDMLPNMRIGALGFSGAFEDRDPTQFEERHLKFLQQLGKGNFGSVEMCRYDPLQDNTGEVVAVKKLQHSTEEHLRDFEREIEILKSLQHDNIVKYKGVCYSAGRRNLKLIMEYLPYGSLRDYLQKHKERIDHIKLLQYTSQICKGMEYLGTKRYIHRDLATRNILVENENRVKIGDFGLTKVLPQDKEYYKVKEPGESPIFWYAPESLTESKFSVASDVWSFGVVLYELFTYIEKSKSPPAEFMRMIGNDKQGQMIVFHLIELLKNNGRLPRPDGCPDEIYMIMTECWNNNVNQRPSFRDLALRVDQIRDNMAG

[13] = molecular target: Tyrosine-protein kinase JAK2 (Homo sapiens) (UniProt O60674); details: at 10 µM
[14] = molecular target: T3, Tyrosine-protein kinase JAK3 (Homo sapiens) (UniProt P52333); details: at 1 µM
T3 sequence (whole entry): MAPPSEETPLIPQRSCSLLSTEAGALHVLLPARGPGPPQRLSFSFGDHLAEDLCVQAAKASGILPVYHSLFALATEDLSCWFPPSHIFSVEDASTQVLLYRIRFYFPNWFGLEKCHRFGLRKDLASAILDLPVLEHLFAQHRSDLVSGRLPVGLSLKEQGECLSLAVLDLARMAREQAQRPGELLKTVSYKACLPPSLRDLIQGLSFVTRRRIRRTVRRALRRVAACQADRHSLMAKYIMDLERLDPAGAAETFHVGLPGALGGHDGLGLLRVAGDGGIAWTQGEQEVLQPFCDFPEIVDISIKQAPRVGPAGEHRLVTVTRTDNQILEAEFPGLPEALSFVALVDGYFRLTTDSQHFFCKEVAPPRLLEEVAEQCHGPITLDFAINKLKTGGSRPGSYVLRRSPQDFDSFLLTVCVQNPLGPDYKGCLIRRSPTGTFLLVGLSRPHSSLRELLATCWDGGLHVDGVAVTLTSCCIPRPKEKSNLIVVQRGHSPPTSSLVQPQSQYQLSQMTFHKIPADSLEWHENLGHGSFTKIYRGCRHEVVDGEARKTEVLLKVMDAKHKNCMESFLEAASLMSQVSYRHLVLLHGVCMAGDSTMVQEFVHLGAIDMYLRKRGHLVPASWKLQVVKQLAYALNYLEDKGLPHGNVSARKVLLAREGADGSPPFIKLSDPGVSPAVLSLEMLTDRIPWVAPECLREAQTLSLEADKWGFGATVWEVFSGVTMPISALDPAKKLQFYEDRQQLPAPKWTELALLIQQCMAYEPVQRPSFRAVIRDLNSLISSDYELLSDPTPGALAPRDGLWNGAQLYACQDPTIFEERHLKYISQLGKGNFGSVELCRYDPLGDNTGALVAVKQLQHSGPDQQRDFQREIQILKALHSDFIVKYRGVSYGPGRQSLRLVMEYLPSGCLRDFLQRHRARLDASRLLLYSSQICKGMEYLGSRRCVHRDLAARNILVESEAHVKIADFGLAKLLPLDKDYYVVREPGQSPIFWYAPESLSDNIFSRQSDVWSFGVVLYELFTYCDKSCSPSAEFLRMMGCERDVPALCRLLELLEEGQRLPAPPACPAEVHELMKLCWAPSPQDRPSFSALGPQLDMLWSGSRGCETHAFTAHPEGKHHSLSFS

[15] = molecular target: T3, Tyrosine-protein kinase JAK3 (Homo sapiens); details: at 10 µM
[16] = molecular target: Mitogen-activated protein kinase 8 (Homo sapiens) (UniProt P45983); details: at 1 µM
Chain of Mitogen-activated protein kinase 8 (Homo sapiens) (P45983 whole entry): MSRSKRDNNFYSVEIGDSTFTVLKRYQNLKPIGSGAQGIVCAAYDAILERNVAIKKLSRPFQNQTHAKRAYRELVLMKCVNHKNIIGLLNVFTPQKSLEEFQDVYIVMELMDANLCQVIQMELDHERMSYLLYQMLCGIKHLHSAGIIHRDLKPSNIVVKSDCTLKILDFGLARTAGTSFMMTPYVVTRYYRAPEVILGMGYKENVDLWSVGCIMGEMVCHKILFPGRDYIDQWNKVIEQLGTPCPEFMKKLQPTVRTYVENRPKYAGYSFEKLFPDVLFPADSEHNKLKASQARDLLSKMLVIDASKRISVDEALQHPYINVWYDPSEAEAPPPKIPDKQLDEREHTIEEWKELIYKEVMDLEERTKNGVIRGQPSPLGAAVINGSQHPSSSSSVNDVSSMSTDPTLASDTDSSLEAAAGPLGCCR

[17] = molecular target: Mitogen-activated protein kinase 8 (Homo sapiens) (UniProt P45983); details: at 10 µM
[18] = molecular target: Mitogen-activated protein kinase 9 (Homo sapiens) (UniProt P45984); details: at 1 µM
[19] = molecular target: Mitogen-activated protein kinase 9 (Homo sapiens) (UniProt P45984); details: at 10 µM
[20] = molecular target: Mitogen-activated protein kinase 10 (Homo sapiens) (UniProt P53779); details: at 1 µM
Chain of Mitogen-activated protein kinase 10 (Homo sapiens) (P53779 whole entry): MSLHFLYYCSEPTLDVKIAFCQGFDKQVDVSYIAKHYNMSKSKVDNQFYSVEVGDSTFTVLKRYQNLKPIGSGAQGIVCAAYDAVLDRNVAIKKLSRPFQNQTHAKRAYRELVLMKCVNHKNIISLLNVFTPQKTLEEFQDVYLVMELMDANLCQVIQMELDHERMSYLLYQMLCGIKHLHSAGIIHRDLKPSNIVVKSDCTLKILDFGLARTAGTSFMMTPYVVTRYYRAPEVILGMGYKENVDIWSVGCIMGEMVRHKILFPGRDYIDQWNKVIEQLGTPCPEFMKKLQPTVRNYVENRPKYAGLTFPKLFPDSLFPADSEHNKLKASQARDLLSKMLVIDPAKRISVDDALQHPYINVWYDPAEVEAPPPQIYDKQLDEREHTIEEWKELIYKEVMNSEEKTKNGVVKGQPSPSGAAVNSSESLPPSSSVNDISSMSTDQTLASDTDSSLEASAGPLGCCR

Chain of Insulin receptor (Homo sapiens) (P06213 28-758 limits assumed): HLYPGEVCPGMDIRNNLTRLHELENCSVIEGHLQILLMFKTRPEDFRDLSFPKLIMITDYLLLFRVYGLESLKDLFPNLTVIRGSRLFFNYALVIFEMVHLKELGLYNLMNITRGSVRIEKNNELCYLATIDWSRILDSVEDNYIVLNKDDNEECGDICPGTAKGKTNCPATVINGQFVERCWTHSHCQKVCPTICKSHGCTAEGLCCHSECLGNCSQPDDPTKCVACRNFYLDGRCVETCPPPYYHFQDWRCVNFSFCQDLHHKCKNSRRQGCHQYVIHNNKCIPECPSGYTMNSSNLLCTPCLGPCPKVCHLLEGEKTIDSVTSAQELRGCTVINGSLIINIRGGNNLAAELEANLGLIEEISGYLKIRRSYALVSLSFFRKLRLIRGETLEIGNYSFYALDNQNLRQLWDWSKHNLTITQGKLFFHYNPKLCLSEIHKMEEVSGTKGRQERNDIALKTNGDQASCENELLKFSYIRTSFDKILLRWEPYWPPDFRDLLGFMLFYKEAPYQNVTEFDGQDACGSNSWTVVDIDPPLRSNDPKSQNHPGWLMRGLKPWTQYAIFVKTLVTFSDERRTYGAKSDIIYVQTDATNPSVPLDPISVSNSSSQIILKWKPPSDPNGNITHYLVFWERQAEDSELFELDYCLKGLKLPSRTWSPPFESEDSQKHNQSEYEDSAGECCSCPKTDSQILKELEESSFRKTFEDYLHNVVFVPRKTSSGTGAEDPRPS
Chain of Insulin receptor (Homo sapiens) (P06213 763-1382 limits assumed): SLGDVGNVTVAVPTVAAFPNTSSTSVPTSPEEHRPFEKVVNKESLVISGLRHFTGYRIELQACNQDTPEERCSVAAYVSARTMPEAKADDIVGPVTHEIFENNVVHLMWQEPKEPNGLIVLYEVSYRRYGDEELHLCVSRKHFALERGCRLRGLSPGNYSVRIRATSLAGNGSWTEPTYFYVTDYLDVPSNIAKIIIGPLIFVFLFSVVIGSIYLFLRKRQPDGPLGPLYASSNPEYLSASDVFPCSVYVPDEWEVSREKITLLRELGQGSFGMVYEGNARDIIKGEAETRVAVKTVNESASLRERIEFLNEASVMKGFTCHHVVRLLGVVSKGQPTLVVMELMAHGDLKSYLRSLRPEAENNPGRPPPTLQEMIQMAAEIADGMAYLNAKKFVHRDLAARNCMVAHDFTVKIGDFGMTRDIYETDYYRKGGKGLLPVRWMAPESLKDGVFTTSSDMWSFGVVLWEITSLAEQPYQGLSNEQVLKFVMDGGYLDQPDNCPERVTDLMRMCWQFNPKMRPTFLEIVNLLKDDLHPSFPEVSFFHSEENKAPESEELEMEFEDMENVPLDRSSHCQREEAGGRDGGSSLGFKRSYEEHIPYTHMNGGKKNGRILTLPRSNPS

SMILES	residual activity [1]	residual activity [2]	residual activity [3]	residual activity [4]	residual activity [5]	residual activity [6]	residual activity [7]	residual activity [8]	residual activity [9]	residual activity [10]	residual activity [11]	residual activity [12]	residual activity [13]	residual activity [14]	residual activity [15]	residual activity [16]	residual activity [17]	residual activity [18]	residual activity [19]	residual activity [20]
CC(C)n1cnc2/c(=N/c3cccc(Cl)c3)nc(NCCO)[nH]c21	36%	68%	17%	76%	34%	44%	14%	96%	35%	76%	22%	92%	89%	111%	81%	103%	89%	97%	105%	64%
O=c1c2ccccc2[nH]c(=S)n1CCN1CCC(=C(c2ccc(F)cc2)c2ccc(F)cc2)CC1	121%	105%	101%	83%	86%	105%	103%	120%	71%	109%	96%	122%	102%	97%	101%	104%	83%	107%	101%	98%
Cn1cnc2cc3c(Nc4cccc(Br)c4)ncnc3cc21	103%	102%	100%	102%	73%	77%	46%	125%	78%	104%	87%	111%	99%	102%	108%	98%	77%	112%	94%	54%
NC(=O)c1ccc2[nH]c(-c3ccc(Oc4ccc(Cl)cc4)cc3)nc2c1	108%	100%	94%	95%	82%	80%	79%	107%	101%	102%	86%	97%	115%	105%	117%	97%	91%	88%	93%	98%
O=C(Nc1cccc(Nc2cc(Nc3cccc(C(F)(F)F)c3)ncn2)c1)C1CC1	94%	97%	106%	95%	96%	97%	80%	117%	63%	105%	95%	116%	138%	106%	115%	107%	83%	104%	103%	82%
COc1ccc(CNc2nc(N(CCO)CCO)nc3c2ncn3C(C)C)cc1	85%	90%	77%	91%	107%	71%	71%	92%	87%	94%	85%	91%	99%	105%	107%	104%	87%	83%	85%	75%
Cn1nc2c3c(cccc31)C(=O)c1ccccc1-2	74%	81%	63%	90%	87%	76%	47%	103%	89%	100%	92%	93%	76%	101%	70%	85%	83%	81%	83%	52%
O=C1Nc2ccccc2/C1=C1/Nc2ccccc2/C1=N\OCCC(O)CO (stereo not given)	4%	10%	4%	31%	23%	16%	0%	2%	2%	24%	2%	27%	29%	13%	1%	56%	61%	43%	30%	5%
CO[C@H]1[C@@H](OC)C[C@H](C)[C@@H](OC)C2=CC(=O)C=C(NC(=O)/C(C)=C/C=C/[C@H](OC)[C@@H](OC(N)=O)/C(C)=C/[C@@H]1C)C2=O	117%	100%	112%	106%	94%	107%	99%	133%	79%	106%	107%	114%	97%	94%	63%	120%	89%	114%	100%	113%
Cc1cc(Nc2nc(-c3ccccc3)nc3ccccc23)n[nH]1	5%	36%	7%	69%	23%	45%	12%	8%	1%	5%	0%	14%	1%	41%	5%	94%	71%		66%	51%
Nc1nc(Nc2ccc(S(N)(=O)=O)cc2)nn1C(=S)Nc1c(F)cccc1F				8%	16%	8%	0%			44%	3%	2%	0%	0%	2%	88%	84%	71%	19%	35%
COc1cccc(-c2cc(=O)c3ccccc3o2)c1N	94%	96%	92%	98%	96%	109%	94%	106%	91%	108%	108%	111%	107%	113%	108%	106%	101%	102%	100%	84%
CCN(CC)C(=O)c1ccc(Nc2nc(OCC3CCCCC3)c3nc[nH]c3n2)cc1	143%	47%	7%		35%	57%	15%	69%	1%	32%	2%	3%	-1%	7%	1%	44%	-11%	44%	0%	5%
O=C1Nc2ccc(Br)cc2/C1=C\c1cc2c([nH]1)CCCC2	79%					82%	77%	114%	63%			105%	99%	108%	101%	114%	114%	101%		
